# Reference: ChEMBL document CHEMBL3988442, “University of Dundee, Small-Polar-MMV Screening Library” (2021)
# Out of some 48,000 compounds screened, about 13,000 (27%) showed an effect of 50% or more. Some of the results follow.
# Tested on: Wolbachia pipientis
# Test: Anti-Wolbachia Cell-Based Screen
# Type: functional
# Parameters: scale not given: in the data most compounds retested in dose-response had high values
# Details: 5 µM
row,Compound,Percent Effect [%]
1,CCN(CC1CCOC1)C(=O)Nc1ccc(N2CCCC2)nc1 (configuration not stated),-5.429
2,COc1cccc2c1OCC(C(=O)N1CCN(S(=O)(=O)N(C)C)CC1)C2 (configuration not stated),-34.53
3,Cc1nc[nH]c1CN1CCn2nc(CN3CC[C@H](F)C3)cc2C1,-2.245
4,Cc1ccccc1CN1C[C@@H]2CC[C@H](C1)N(CC1CCC1)C2=O,-3.68
5,CCC[C@H]1CN(c2nccc(OC)n2)C[C@@H]1NS(=O)(=O)N(C)C,12.34
6,Cc1nc(C(=O)N2CCc3c(nc(-c4ccncc4)[nH]c3=O)C2)cs1,-11.53
7,O=C(c1cccc(O)c1)N1CCN(Cc2nnc(C3CCC3)o2)CC1,6.828
8,Cc1ccc(N2CCc3sc(C(=O)NCCN4CCCC4)cc32)nn1,102.9
9,CC(C)(C(=O)N1CCC(CS(N)(=O)=O)CC1)c1ccccc1F,-25.38
10,Cc1ccccc1CC1(CO)CCCN(c2ncnc3sccc23)C1 (configuration not stated),23.07
11,COc1cc(N2CC[C@@H]3O[C@@H](c4ccncn4)C[C@H]3C2)ncn1,-28.63
12,Cc1ocnc1CNC(=O)Nc1ccc(N2CCOC(C)C2)cc1 (configuration not stated),105.8
13,CS(=O)(=O)N1CCOCC12CCN(Cc1ccc(F)cc1)CC2.O=C(O)C(F)(F)F,90.38
14,Cc1ccc(CNCCS(=O)(=O)N2CCOCC2)cc1C,-37.41
15,CC(C)NC(=O)[C@@H]1C[C@@H](N)CN1C(=O)CCSCc1ccccc1,-10.01
16,O=C(c1cn(-c2ccccc2)nn1)N1CCCC(n2cccn2)C1 (configuration not stated),123.4
17,CS(=O)(=O)N1CC(c2nc[nH]n2)c2cc(C(=O)NC3CC3)ccc21 (configuration not stated),-11.05
18,O=C(O)C(F)(F)F.O=S(=O)(C1CC1)N1CCC2(CCCN(c3ncccn3)C2)C1 (configuration not stated),97.03
19,O=C(NCc1ccco1)[C@H]1CC[C@@H]2[C@@H](CCN2Cc2nccs2)O1.O=C(O)C(F)(F)F,5.491
20,COc1cccc(S(=O)(=O)Cc2noc(CC(C)C)n2)c1,-0.9778
21,COCCN1CCC(CNc2nc3ccccc3o2)CC1,8.013
22,Cc1nccc(NCc2cc3n(n2)CCCN(C(=O)C2CCC2)C3)n1,100.1

row,Compound,Percent Effect [%]
1,CCOCCNC(=O)c1ccn(S(=O)(=O)c2ccc(C)cc2)c1,-5.067
2,CCn1cc(S(=O)(=O)N(C)Cc2c(Br)cnn2CC)c(C)n1,5.348
3,COc1ccccc1N1CCC(CNS(=O)(=O)c2cccs2)C1 (configuration not stated),-9.312
4,C[C@@H]1CN(C(=O)c2ccncc2)CC[C@@]1(O)C1CCOCC1,-11.61
5,CC(C)c1cc(NC(=O)CN2CCc3c(nc(C(C)C)n3C)C2)on1,6.487
6,COCc1cccc(CNC(=O)CN2CCCC2c2noc(C)n2)c1 (configuration not stated),-0.5396
7,CCCN1CCN(C(=O)c2cc[nH]n2)[C@H]2CS(=O)(=O)C[C@H]21,3.177
8,O=C(Cc1cc2c(cc1Br)OCCO2)NC1CCS(=O)(=O)C1 (configuration not stated),-27.59
9,Cc1cnn(C2CCCN(C(=O)c3cc(-c4ccccc4C)n[nH]3)C2)c1 (configuration not stated),-3.414
10,Cc1cc(C)nc(N2CCC(c3nnc(CN(C)C)n3C3CC3)CC2)n1,-32.06
11,CCN1CCN2CCCN(S(=O)(=O)c3ccc(C)cc3C)C2C1=O (configuration not stated),0.9872
12,COc1cnc(C2(O)CCN(C(=O)c3cccnc3)CC2)c(OC)n1,2.765
13,Cc1cc(CNC(=O)Nc2ccc(C(=O)NC3CC3)cc2)no1,1.867
14,COC(=O)c1oc(CNC(C)(C)c2ccc3c(c2)OCO3)cc1C,-12.91
15,COCCNC(=O)CN1CCN(c2nc3cc(C)ccc3o2)CC1,-13.48
16,Cc1nc(NCc2cccc(F)c2)cc(C2CCNCC2)n1.Cl,92.9
17,COc1ccc(OC)c(C2CCN(CC(C)(C)N3CCOCC3)C2)c1 (configuration not stated),-1.124
18,O=C(c1cncs1)N1CCC(Cc2cnc3[nH]ccc3c2)CC1,101.1
19,O=C1CCN(Cc2cnc3c(-c4ccccc4)cnn3c2)CCN1,2.207
20,O=C(CC1CC1)N1CCC(O)(CN2CCN(c3ccccc3)CC2)C1 (configuration not stated),113.7
21,CNc1ccnc(N2C[C@@H](C)[C@](O)(C3CC3)C2)n1,0.4082
22,O=C(c1ccccn1)N1CCCC(c2nccn2CC2CCC2)C1 (configuration not stated),7.496

row,Compound,Percent Effect [%]
1,CC(C)(C)OC(=O)NC1(c2noc(-c3ccoc3)n2)CCC1,-12.02
2,CNC(=O)c1ccc(NC(=O)NC(C)c2cc(C)oc2C)c(C)c1 (configuration not stated),-1.593
3,CN(C)CCCNC(=O)C(c1cccc(F)c1)N(C)C (configuration not stated),6.227
4,Cc1nc(N2CCCC2)nc2c1CCN(C(=O)C1CCCC1)CC2,4.07
5,CC(C)C[C@H](N)C(=O)N1CCSc2ccccc2C1.Cl,104.5
6,NC(=O)CC1CCN(S(=O)(=O)c2cnn(-c3ccccc3)c2)CC1,23.91
7,Cc1ccsc1CN(C)C(=O)c1ccc(N2CCOCC2)c(F)c1,8.665
8,Cc1ccc(N2CCCc3sc(C(=O)NCCC#N)nc32)nn1.O=C(O)C(F)(F)F,-4.317
9,COc1c(F)cc(CN2CCC3(CC2)C(C(=O)O)CC(=O)N3C)cc1Cl (configuration not stated),5.354
10,COCC(=O)Nc1cnc(N2CCCC2)nc1,-4.633
11,Cc1ncc(-c2ccnc(NCCc3ccc(F)cc3)n2)c(=O)[nH]1,69.11
12,CS(=O)(=O)N1CCC(NC(=O)COc2ccc(Cl)cc2)CC1,131.2
13,CCN1CCN(C(=O)c2cc(NC(=O)c3ccccc3)n(C)n2)CC1,93.08
14,Cc1cccc(CNC(=O)c2cccnc2N)c1,165.4
15,CC(C)CN1C[C@@H]2CN(S(=O)(=O)c3cccs3)C[C@@H]2C1=O,-12.36
16,CCC(C)NC(=O)Cn1c(Nc2cc(C)cc(C)c2)nc(C)cc1=O (configuration not stated),130.9
17,O=C1N(c2ccc(Br)cc2)Cc2nc(=O)[nH]n21,13.29
18,Cc1ccc(OCC(=O)NS(=O)(=O)Cc2ccccc2)cc1,1.419
19,Cc1cc(CN2CCc3nc(N4CCOCC4)nc(O)c3CC2)c(C)s1,112.9
20,Cc1cc(-c2n[nH]c3c2CN(S(=O)(=O)c2ccsc2)CC3)c(C)o1,6.081
21,Cc1cn2c(CN(C)C(=O)c3nccnc3N)c(C)nc2s1,-5.585
22,O=c1[nH]nc2c(S(=O)(=O)N3CCCCC3)cccn12,132.6

row,Compound,Percent Effect [%]
1,COCCN1C(=O)CO[C@@H]2CN(S(=O)(=O)c3ccccc3)C[C@H]21,3.273
2,CN(C)c1ncc(-c2cc(C(=O)N3CCCC3)n(CC3CC3)c2)cn1,121.7
3,CC1Cc2ccccc2N1C(=O)Cn1nc(-c2cccs2)ccc1=O (configuration not stated),148.6
4,CC(=O)NCCC(=O)NCc1ccc(Br)cc1Cl,-2.805
5,NC(=O)Cn1cc(NC(=O)NCCN2CCc3ccccc3C2)cn1,93.55
6,C[C@@H]1CN(Cc2cccnc2)C[C@]12CCN(CCN1CCCC1)C2=O.O=C(O)C(F)(F)F.O=C(O)C(F)(F)F.O=C(O)C(F)(F)F,95.13
7,CC(C)c1n[nH]c(C2CN(C(=O)c3ccnc(C4CC4)n3)CCO2)n1 (configuration not stated),106.2
8,O=C(c1cc(C2CC2)on1)N1CCC(Oc2ncccc2Br)CC1,12.65
9,Cn1nc(CC(C)(C)C)cc1NC(=O)c1ccc(CNC(N)=O)cc1,-16.73
10,Cc1nnsc1CN1CCCC1c1nc(-c2ccccc2)no1 (configuration not stated),16.39
11,CC(C)COC(=O)N1CC(=O)N(Cc2ccc(Cl)cc2)CC(O)C1 (configuration not stated),87.43
12,Cc1nc2c(c(N3CCCOCC3)n1)CCN(C(=O)N1CCCC1)CC2,0.8074
13,CN(CCc1ccccn1)C(=O)c1cn2c(n1)CNCC2,-0.4774
14,CSCCNC(=O)c1ccc(OC2CCN(CC(C)(C)C)CC2)c(Cl)c1,-14.62
15,Cc1csc(-c2ccc(NC(=O)N3CCOCC3)cc2)n1,9.555
16,COc1cc(C#N)ccc1OC12CCCN(CC1)C2 (configuration not stated),107.4
17,CCN1CCCC(CNC(=O)CCc2ccc(OC)c(F)c2)C1 (configuration not stated),-5.052
18,COCCN1CCN(Cc2ccc(Cl)cc2)[C@H]2CS(=O)(=O)C[C@H]21,3.262
19,O=C1NCCCCC1NC(=O)C1(c2ccc3c(c2)OCCO3)CCCC1 (configuration not stated),-1.756
20,CCOCC(O)CN1CCN(C(=O)c2cc(Cl)ccc2F)CC1 (configuration not stated),107.8
21,Cc1cc(C(=O)N[C@H](C)c2onc(-c3cccnc3)c2C(=O)O)c(C)o1.Cl,-10.14
22,O=C1CCCCN1CCCNCc1cnc(C2CCC2)s1,-10.31

row,Compound,Percent Effect [%]
1,O=C(COc1ccccc1)N(Cc1ccncc1)C1CC1,-3.212
2,Cc1ccccc1CN(Cc1ccccn1)C(=O)CNS(C)(=O)=O,-13.04
3,CC(C)(C)OC(=O)N[C@H]1CCN(C(=O)c2cc(Cl)c[nH]2)C1,-15.92
4,COc1ccc(NC(C)C(=O)N2CCN(c3ccccc3)CC2)cn1 (configuration not stated),11.01
5,CC(C)CN(Cc1ccsc1)C(=O)CCCn1cncn1,5.825
6,c1ccc(CO[C@H]2CN(c3ncccn3)C[C@@]23CCCO3)cc1,124.5
7,Cc1cn2c(n1)C(CNCc1cnn3ccccc13)CCC2 (configuration not stated),10.2
8,COc1ccc(S(=O)(=O)N2CCC(O)(CN(C)C)C2)cc1 (configuration not stated),122.7
9,Cc1ccnn1C(C)C(=O)Nc1cc(-c2ccncc2)[nH]n1 (configuration not stated),16.43
10,Cc1ccccc1N1CCN(C(=O)c2cnc(C3CC3)nc2)C(C)C1 (configuration not stated),-6.259
11,CCOCC1CN(S(=O)(=O)Cc2ccccc2)Cc2nccn2C1 (configuration not stated),112.8
12,Cc1ccc(C(=O)NCC(O)c2ccc(F)c(F)c2)c(=O)[nH]1 (configuration not stated),-52.3
13,CSCCCN(CCN1CCOCC1)Cc1ccco1,114.6
14,Cc1cccc(CN2C[C@@H]3COC[C@]3(CNC(=O)c3ccsc3)C2)n1.O=C(O)C(F)(F)F.O=C(O)C(F)(F)F,8.722
15,COCCSc1ccc(C(C)NC(=O)Nc2cccnc2)cc1 (configuration not stated),-3.032
16,CC(C)(C)c1cn2nc(N3CCCC(Cn4cncn4)C3)sc2n1 (configuration not stated),16.07
17,CC(C)CCN1CCc2[nH]nc(C(=O)N3CC=CC3)c2C1.O=C(O)C(F)(F)F.O=C(O)C(F)(F)F,-3.7
18,CC(=O)N1CCCN(C(=O)NC(C)c2csc3ccccc23)CC1 (configuration not stated),-8.175
19,O=C(O)C(F)(F)F.O=C(O)C(F)(F)F.O=c1ccc2c(n1Cc1cccnc1)CCN(CC1CCOC1)CC2 (configuration not stated),-12.29
